# Compound activity (PubChem)
# DT40 TDP1 CPT = qHTS for Inhibitors of human tyrosyl-DNA phosphodiesterase 1 (TDP1): qHTS in cells in presence of CPT | chicken DT40 Tdp1-/-;hTDP1 cells + 20 nM CPT, ATP luminescence, 48 h | Potency, µM (highest dose often 46.2 µM), for the others: at the highest dose activity change, negative = growth inhibition, actives largely listed as inhibitors | actives 12% (n = 420,000) | AID 686979, 2013; note: nearly all actives have a fitted effect of over 55% in size
#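 Cell growth measured by CellTiter-Glo luminescence after a minimum 48 h, 37 C compound exposure with 20 nM CPT in Tdp1-knockout DT40 cells stably expressing hTDP1, seeded 400/well; qHTS titration format.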
# RORgamma inh = qHTS for inhibitors of ROR gamma transcriptional activity; Nuclear receptor ROR-gamma (Mus musculus), P51450; Drosophila S2 Gal4-RORgamma UAS-luciferase reporter, 20 h; Potency, µM (series often up to 53.6 µM), without a hit: at the highest dose activity change, negative = inhibition, usual class: inhibitors; actives 5.4% (n = 310,000); note: nearly all actives have a fitted effect of over 60% in size
# Target sequence (P51450 whole entry, looked up, the tested form may be a part): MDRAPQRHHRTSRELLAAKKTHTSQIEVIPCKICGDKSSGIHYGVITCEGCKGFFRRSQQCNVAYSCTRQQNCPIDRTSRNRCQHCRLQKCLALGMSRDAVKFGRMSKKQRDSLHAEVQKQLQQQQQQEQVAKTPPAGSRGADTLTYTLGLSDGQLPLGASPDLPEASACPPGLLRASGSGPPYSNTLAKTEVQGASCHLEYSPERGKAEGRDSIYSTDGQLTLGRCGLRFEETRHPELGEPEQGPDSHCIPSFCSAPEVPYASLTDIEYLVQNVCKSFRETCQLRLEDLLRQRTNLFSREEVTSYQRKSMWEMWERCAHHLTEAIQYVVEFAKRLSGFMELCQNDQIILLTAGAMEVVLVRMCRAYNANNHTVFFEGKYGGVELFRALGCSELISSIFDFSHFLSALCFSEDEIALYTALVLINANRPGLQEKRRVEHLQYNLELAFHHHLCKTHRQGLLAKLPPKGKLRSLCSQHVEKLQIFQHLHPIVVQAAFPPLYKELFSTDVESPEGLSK
#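 Using a luciferase readout, inhibitors were identified by reduced reporter activity in Drosophila cells coexpressing a copper-inducible Gal4–ROR gamma fusion and UAS-driven Photinus luciferase, incubated 20 hr after 700 uM copper sulfate.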
# ELG1 repair inh = qHTS screen for small molecules that inhibit ELG1-dependent DNA repair in human embryonic kidney (HEK293T) cells expressing luciferase-tagged ELG1; HEK293T ELG1-luciferase reporter, luminescence, 16 h; DNA damage induced by 5-fluorouridine; Potency, µM (titrated, usually from 46.1 µM), inactives show top-dose activity change, negative = inhibition, most hits filed as inhibitors; actives 2.3% (n = 330,000); note: nearly all actives have a fitted effect of over 55% in size
#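 Quantitative HTS, concentration-response format. 2,000 cells/well co-treated with 5-fluorouridine and compound, 16 hr in 5% CO2 at 37 °C; ONE-Glo luminescence read after 30 min.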
# VP16 counter = VP16 counterscreen qHTS for inhibitors of ROR gamma transcriptional activity; AID 2546, 2010; Drosophila S2 Gal4-VP16 UAS-luciferase, luminescence, 20 h; Potency, µM (series often up to 53.6 µM), for the others: top-dose activity, negative = inhibition, hits mostly inhibitors; actives 3.5% (n = 310,000);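 note: Gal4-VP16 expression switched on by copper sulfate through the metallothionein promoter; nearly all actives have a fitted effect of over 50% in size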
# 12-LOX inh = Primary qHTS assay for inhibitors of human arachidonate 12S-lipoxygenase (ALOX12): Round 2; actives 1.1% (n = 580,000); purified 12hLO, xylenol orange hydroperoxide absorbance; Potency, µM (highest dose often 108 µM), without a hit: at the top dose activity change, negative = inhibition, most hits filed as inhibitors; AID 1671190, 2021; Polyunsaturated fatty acid lipoxygenase ALOX12 (Homo sapiens), P18054
#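 Purified human 12hLO at 150 nM in 25 mM Hepes, 0.01% Triton X-100, pH 7.0, preincubated 15 min at room temperature with compound. Reaction started with 40 uM arachidonic acid, 30 min at room temperature. Hydroperoxide measured by Fe-xylenol orange, 573/405 nm absorbance ratio.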
# TDP1 cell noCPT = qHTS for Inhibitors of human tyrosyl-DNA phosphodiesterase 1 (TDP1): qHTS in cells in absence of CPT; DT40 Tdp1-/- hTDP1 cells, no CPT, ATP luminescence, 48 h; Potency, µM (titrated, usually from 46.2 µM), inactives show at the highest dose activity change, negative = growth inhibition, hits mostly inhibitors; actives 15% (n = 420,000); note: nearly all actives have a fitted effect of over 55% in size
#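 Compound effects on proliferation are scored in DT40 Tdp1-/-;hTDP1 cells in the absence of CPT. ATP levels (CellTiter-Glo luminescence) are recorded after a ≥48 hr, 37 °C incubation.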
# * = called active by the depositor; ? = inconclusive; . = not tested or not shown; [ ] = dose if it differs, or a comment. Most compounds without a hit are left out; they make up all but 15% or so of the library. Calls come from the whole dose curve; as a rule, active = well fitted curve in the direction sought with a large enough effect; inconclusive = small, poorly fitted or top-dose-only effect, or another doubt; inactive = no such curve, though single readings can be large; an effect the other way counts as inactive or inconclusive. % is set by controls: 0 for no effect and ±100 for the full control effect; potency is the fitted concentration of half-maximal effect.
SMILES,DT40 TDP1 CPT,RORgamma inh,ELG1 repair inh,VP16 counter,12-LOX inh,TDP1 cell noCPT
COc1ccc(-c2oc3ncnc(NCCCN4CCOCC4)c3c2-c2ccc(OC)cc2)cc1,?,?,16µM*,16µM*,-33%,18µM*
O=C(NC(=S)Nc1ncc(Br)cc1Br)c1ccccc1,?,8.9µM*,?,18µM*,?,?
CCN1C[C@@H]2[C@@H]3C(=O)N(Cc4ccccc4)C(=O)[C@@H]3[C@](Cc3ccccc3)(C1=O)N2C(=O)c1ccc(C(C)(C)C)cc1,16µM*,.,.,.,-16%,18µM*
Oc1cc(-c2nc3ccccc3s2)cc2c1OCCN(Cc1cccn1-c1ncccn1)C2,-5%[9.04 µM],.,.,.,18%,16µM*
COc1ccc2cc(C#N)c(SCC(=O)N3CC(=O)Nc4ccccc43)nc2c1,0%,-16%,?,-14%,.,-7%
Cc1nn(C)c(C)c1NC(=O)c1c(Br)cnn1C,.,.,.,.,21%,.
O=C(NCc1ccccc1)c1ccc2c(=O)[nH]c3c(C(=O)NCC4CCCO4)sc(=S)n3c2c1 (stereo not drawn),-16%,14%,-7%,0%,?,?
CCC(=O)N1CCc2cc(Br)cc(S(=O)(=O)N3CCCC(C(=O)Nc4cccc(F)c4)C3)c21 (stereo not drawn),23µM*,.,.,.,-22%,18µM*
O=C(Nc1ccc(-c2csc(Nc3cccc(C(F)(F)F)c3)n2)cc1)c1cc([N+](=O)[O-])cc(C(F)(F)F)c1,15µM*,3%,?,1%,7%,16µM*
O=[N+]([O-])c1ccc(Nc2nc(NCCN3CCOCC3)nc(Nc3ccc(I)cc3)n2)cc1,7.1µM*,.,.,.,.,4.5µM*
NN=C1c2cc([N+](=O)[O-])ccc2-c2ccc([N+](=O)[O-])cc21,.,-16%,-2%,-12%,.,.
COc1ccc(C(=O)N2CCC(Cc3nc(-c4ccc(F)cc4)no3)CC2)c(C)c1,.,.,.,.,11%,.
CS(=O)(=O)N1Cc2ccccc2CC1C(=O)Nc1ccccc1C(N)=O (stereo not drawn),23µM*,3%,11%,-8%,0%,-23%
CC(C)(C)NC(=O)C[C@H]1C[C@H](C(=O)N2CCCCC2)[C@@]2(CCc3ccccc3)c3[nH]c4ccc(Cl)cc4c3CCN2C1=O,?,.,-8%,.,16%,?
CC1CCCN(c2nc3ccccc3nc2NS(=O)(=O)c2ccccc2)C1 (stereo not drawn),.,.,.,.,-1%,.
Nc1c(S(=O)(=O)c2ccccc2)cnc2c(-c3ccc(F)cc3)cnn12,-26%,4.5µM*,?,10µM*,-17%,1%
CCN(Cc1ccncc1)C(=O)c1cc(COc2ccc(F)cc2F)on1,?,-5%,9%,-2%,-2%,-49%
COC(=O)c1c(NC(=O)c2ccncc2)sc(C(=O)Nc2ccccc2)c1C,.,.,.,.,-6%,.
O=C(Nc1ccc2c(c1)OCCO2)c1cc2sccc2n1Cc1ccccc1,18µM*,16%,?,-30%,0%,?
O=C(CNC(=O)C(c1ccccc1)c1ccccc1)N/N=C/c1ccc(O)cc1O,5.8µM*,-33%,?,-9%,0%,6.5µM*
Cc1ccc(CNC(=O)c2c(C)sc3ccn(CC(C)C)c(=O)c23)o1,.,.,.,.,10%,.
Cc1ccc(-c2nc3nc4ccccc4nc3n2Cc2ccco2)cc1,-18%,?,?,?,-23%,?
O=C(NCCC1CCCCN1S(=O)(=O)c1cccs1)C(=O)NCc1ccccc1 (stereo not drawn),15µM*,.,?,.,-28%,21µM*
O=C1c2[nH]nc(-c3ccccc3O)c2C(c2cccc(Cl)c2)N1Cc1ccco1 (stereo not drawn),?,?,-7%,?,-4%,18µM*
COc1ccc(C(=O)/C=C2/C(=O)Nc3ccccc32)cc1,9.2µM*,10µM*,?,?,-27%,4.1µM*
SMILES,DT40 TDP1 CPT,RORgamma inh,ELG1 repair inh,VP16 counter,12-LOX inh,TDP1 cell noCPT
CNC(=O)CCS(=O)(=O)Cc1coc(-c2ccc(F)cc2)n1,.,.,.,.,31%,.
Cc1ccccc1C(=O)N1CCC2(CC1)OCC(C(=O)N1CCCC1)N2C(=O)c1ccc(F)cc1 (stereo not drawn),.,.,.,.,84%,.
CCCCC1=NN(C(=O)c2ccco2)C(O)(C(F)(F)F)C1 (stereo not drawn),0.52µM*,6.3µM*,-4%,18µM*,-7%,0.52µM*
CCOc1cc(C(=O)NCc2n[nH]c(=O)c3ccccc23)cc(OCC)c1OCC,.,.,.,.,-4%,.
CC(=O)n1cc(C(C[N+](=O)[O-])SCCN)c2ccccc21 (stereo not drawn),5.2µM*,13µM*,?,?,.,5.2µM*
CC1CCc2cc(F)cc3c(O)c(C(=O)NCCN(C)C)c(=O)n1c23 (stereo not drawn),21µM*,-22%,-1%,4%,15%,18µM*
COc1cc(C)nc(N2CCCC(C(=O)Nc3ccccc3Br)C2)n1 (stereo not drawn),-4%,-1%,-18%,-3%,-3%,15%
COc1ccc(CNC(=O)Nc2nc(C(N)Cc3ccc(Cl)cc3)cs2)cc1 (stereo not drawn),23µM*,.,.,.,-27%,18µM*
CN(CCCNC(=O)c1ccc2n[nH]nc2c1)Cc1ccccc1,.,.,.,.,4%,.
C/C(=N\NC(=S)NCc1ccccc1)C1CC1,.,.,.,.,6%,.
COc1cc2ncnc(N3CCN(C(=O)Nc4ccc(Oc5ccccc5)cc4)CC3)c2cc1OC,11µM*,.,.,.,.,11µM*
COn1c2c(c3c4nonc4ccc31)CCCC2,?,16%,0%,13%,?,?
COCCN[C@H]1C[C@@H]2c3[nH]c4ccccc4c3C[C@@H](C(=O)OC)N2[C@H](c2ccccc2)C1,.,.,.,.,2%[176 µM],.
CC1CCN(Cc2ccc(C(=O)N3CCCC4(CCNC4)C3)o2)CC1 (stereo not drawn),.,.,.,.,42%,.
